This test addresses furin, P09958. Kind of test: furin cleavage Z-score vs untreated control; higher = more cleavage, active = 3.5 or more, inactive = 1 or less, 8 variable residues between constant flanks. The gist of the method: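 Peptides 8 residues long, fused to a cDNA oligonucleotide, were fixed to magnetic beads by the N-terminus and exposed to purified furin. The 0.01 ml reactions contained 50 mM HEPES pH 7.5 with CaCl2 and NaCl at 1:10 enzyme:substrate and ran 7.5, 15 or 30 min. For the cleavage Z-score, log counts of sequenced released DNA were compared with furin-free reactions, lowess-adjusted and scaled by median absolute deviation.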

Some of the results follow. No count for the full screen is at hand.

Chain of furin, P09958 (P09958 whole entry, the tested form may be a part): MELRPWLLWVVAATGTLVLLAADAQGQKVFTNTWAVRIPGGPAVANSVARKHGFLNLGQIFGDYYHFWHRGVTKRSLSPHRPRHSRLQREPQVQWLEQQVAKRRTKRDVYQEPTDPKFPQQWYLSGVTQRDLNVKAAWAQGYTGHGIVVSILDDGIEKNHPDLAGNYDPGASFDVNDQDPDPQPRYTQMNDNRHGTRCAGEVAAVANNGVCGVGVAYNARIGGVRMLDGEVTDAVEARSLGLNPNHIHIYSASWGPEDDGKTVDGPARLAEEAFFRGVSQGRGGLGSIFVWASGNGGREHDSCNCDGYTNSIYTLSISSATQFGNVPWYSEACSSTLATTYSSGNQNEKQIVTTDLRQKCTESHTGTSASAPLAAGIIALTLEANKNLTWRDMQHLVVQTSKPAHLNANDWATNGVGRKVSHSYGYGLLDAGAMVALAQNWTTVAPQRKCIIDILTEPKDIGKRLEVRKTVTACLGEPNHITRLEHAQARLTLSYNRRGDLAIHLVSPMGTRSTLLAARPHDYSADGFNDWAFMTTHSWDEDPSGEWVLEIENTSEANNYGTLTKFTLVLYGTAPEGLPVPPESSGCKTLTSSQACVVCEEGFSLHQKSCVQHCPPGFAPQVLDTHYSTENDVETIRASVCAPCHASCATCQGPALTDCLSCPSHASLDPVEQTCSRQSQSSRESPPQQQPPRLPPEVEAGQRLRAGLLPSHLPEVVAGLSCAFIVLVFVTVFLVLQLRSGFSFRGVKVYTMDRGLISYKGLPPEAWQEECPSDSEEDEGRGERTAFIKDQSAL

On to CAERLRQKRIAGNASASA [FS-1194], for which the “furin cleavage Z-score” value is 4.13 (active) (7.5 min), 5.45 (active) (15 min) and 4.4 (active) (30 min).

For the sequence CASIARQKRIAGNASASA [FS-562], the “furin cleavage Z-score” value reads like this: (7.5 min) 4.19 (active); (15 min) 2.74; (30 min) 5.27 (active).

With CASITRMKRIAGNASASA [FS-719], the “furin cleavage Z-score” value is, setting by setting: (7.5 min) 6.03 (active); (15 min) 8.1 (active); (30 min) 7.63 (active).

Turning to CALHRRQKRIAGNASASA [FS-821], the “furin cleavage Z-score” value is, setting by setting: (7.5 min) 9.03 (active); (15 min) 10.1 (active); (30 min) 10.5 (active).

CARSLRSWLIAGNASASA [FS-1974]: the “furin cleavage Z-score” value runs as follows: (7.5 min) 0.545 (inactive); (15 min) 0.463 (inactive); (30 min) 0.528 (inactive).

As for CAMSTRKARIAGNASASA [FS-277], the “furin cleavage Z-score” value reads like this: (7.5 min) 1.25; (15 min) 1.83; (30 min) -0.362 (inactive).

CAHQWISSECAGNASASA [HC1141]: the “furin cleavage Z-score” value was -0.592 (inactive) (7.5 min), -1.1 (inactive) (15 min) and 0.453 (inactive) (30 min).

For CAKWEYVVLLAGNASASA [HC518], the “furin cleavage Z-score” value by setting is: (7.5 min) 0.0863 (inactive); (15 min) -1.74 (inactive); (30 min) -0.726 (inactive).

On to CAVPRRSKRIAGNASASA [FS-513], for which the “furin cleavage Z-score” value (7.5 min) is 6.01 (active), the “furin cleavage Z-score” value (15 min) was 7.79 (active) and the “furin cleavage Z-score” value (30 min) is 6.97 (active).

As to CAANRRMKRIAGNASASA [FS-750], the “furin cleavage Z-score” value by setting is: (7.5 min) 7.06 (active); (15 min) 9.01 (active); (30 min) 7.77 (active).

As for CAFPMRSKKIAGNASASA [FS-771], the “furin cleavage Z-score” value is -1.66 (inactive) (7.5 min), 0.142 (inactive) (15 min) and -0.16 (inactive) (30 min).

CADDERSKRIAGNASASA [FS-221]: the “furin cleavage Z-score” value reads like this: (7.5 min) 0.272 (inactive); (15 min) 0.273 (inactive); (30 min) -0.987 (inactive).

Take CALVVRGPPGAGNASASA [FS-1846]: the “furin cleavage Z-score” value reads like this: (7.5 min) -0.565 (inactive); (15 min) -0.565 (inactive); (30 min) -0.843 (inactive).

Consider CASHHRHRRGAGNASASA [FS-1410], for which the “furin cleavage Z-score” value (7.5 min) was 9.65 (active), the “furin cleavage Z-score” value (15 min) was 10.8 (active) and the “furin cleavage Z-score” value (30 min) is 9.31 (active).

Regarding CAHHHRHRRAAGNASASA [FS-1006], the “furin cleavage Z-score” value is 9.03 (active) (7.5 min), 6.62 (active) (15 min) and 5.92 (active) (30 min).

As for CALRAWRHRAAGNASASA [HC1619], the “furin cleavage Z-score” value reads like this: (7.5 min) 2.05; (15 min) 0.378 (inactive); (30 min) 0.854 (inactive).

For CASLERLRRGAGNASASA [FS-296], the “furin cleavage Z-score” value is 0.592 (inactive) (7.5 min), 0.0398 (inactive) (15 min) and 0.764 (inactive) (30 min).

On to CAHHHRHHRAAGNASASA [FS-1336], for which the “furin cleavage Z-score” value was 2.38 (7.5 min), 2.68 (15 min) and 3.58 (active) (30 min).

Take CAMKECSQHLAGNASASA [HC1694]: the “furin cleavage Z-score” value was -0.048 (inactive) (7.5 min), -0.457 (inactive) (15 min) and -0.785 (inactive) (30 min).

On to CATTPCSNSWAGNASASA [HC1901], for which the “furin cleavage Z-score” value reads like this: (7.5 min) 0.617 (inactive); (15 min) 0.249 (inactive); (30 min) 1.55.

As to CAEKKRKFIKAGNASASA [FS-2119], the “furin cleavage Z-score” value was -0.691 (inactive) (7.5 min), -0.493 (inactive) (15 min) and -0.629 (inactive) (30 min).

For the sequence CARQKREWIKAGNASASA [FS-2752], the “furin cleavage Z-score” value runs as follows: (7.5 min) 4.32 (active); (15 min) 5.62 (active); (30 min) 9.03 (active).

Consider CARQKREWVKAGNASASA [FS-2753], for which the “furin cleavage Z-score” value (7.5 min) was 3.59 (active), the “furin cleavage Z-score” value (15 min) was 6.92 (active) and the “furin cleavage Z-score” value (30 min) is 8.88 (active).

For CAMEECWQHLAGNASASA [HC27], the “furin cleavage Z-score” value is, setting by setting: (7.5 min) 1.1; (15 min) 1.46; (30 min) 0.479 (inactive).

With CAYSPGEINRAGNASASA [HC1609], the “furin cleavage Z-score” value was -1.45 (inactive) (7.5 min), 1.01 (15 min) and -0.452 (inactive) (30 min).

Consider CAEVDCHRPSAGNASASA [HC2351], for which the “furin cleavage Z-score” value is 0.842 (inactive) (7.5 min), 0.436 (inactive) (15 min) and 0.244 (inactive) (30 min).

On to CARISRSISEAGNASASA [FS-2033], for which the “furin cleavage Z-score” value is 7.46 (active) (7.5 min), 8.18 (active) (15 min) and 7.34 (active) (30 min).

As for CATGLIHLHQAGNASASA [HC504], the “furin cleavage Z-score” value runs as follows: (7.5 min) 0.174 (inactive); (15 min) 0.0378 (inactive); (30 min) -0.549 (inactive).

Consider CARISRSLHQAGNASASA [FS-3190], for which the “furin cleavage Z-score” value is 6.79 (active) (7.5 min), 8.81 (active) (15 min) and 8.11 (active) (30 min).

As to CARPSRSGGRAGNASASA [FS-2287], the “furin cleavage Z-score” value reads like this: (7.5 min) -1.07 (inactive); (15 min) -0.551 (inactive); (30 min) -0.606 (inactive).

With CARKKKSISLAGNASASA [FS-1855], the “furin cleavage Z-score” value was 0.218 (inactive) (7.5 min), 1.42 (15 min) and 3.47 (30 min).

Consider CAQGSRSLTPAGNASASA [HC718], for which the “furin cleavage Z-score” value (7.5 min) is 0.532 (inactive), the “furin cleavage Z-score” value (15 min) was -0.507 (inactive) and the “furin cleavage Z-score” value (30 min) is 0.396 (inactive).

Turning to CARATRKTSEAGNASASA [HC184], the “furin cleavage Z-score” value is -0.121 (inactive) (7.5 min), -1.01 (inactive) (15 min) and -1.25 (inactive) (30 min).

For the sequence CARPSRSISLAGNASASA [FS-3027], the “furin cleavage Z-score” value was 3.14 (7.5 min), 4.81 (active) (15 min) and 5.36 (active) (30 min).

For the sequence CADQLEQALDAGNASASA [HC1589], the “furin cleavage Z-score” value (7.5 min) was -1.05 (inactive), the “furin cleavage Z-score” value (15 min) is -1.96 (inactive) and the “furin cleavage Z-score” value (30 min) is -1.11 (inactive).

With CATHVTGGSAAGNASASA [HC353], the “furin cleavage Z-score” value reads like this: (7.5 min) -0.463 (inactive); (15 min) -0.337 (inactive); (30 min) -2.02 (inactive).

For CAKDVVCCSMAGNASASA [HC2114], the “furin cleavage Z-score” value is 0.322 (inactive) (7.5 min), 0.43 (inactive) (15 min) and -1.58 (inactive) (30 min).

As to CADSVDAKPDAGNASASA [CS1], the “furin cleavage Z-score” value is, setting by setting: (7.5 min) -0.899 (inactive); (15 min) -0.697 (inactive); (30 min) -0.815 (inactive).

With CAGPGRVRRRAGNASASA [FS-28], the “furin cleavage Z-score” value is, setting by setting: (7.5 min) 8.24 (active); (15 min) 9.49 (active); (30 min) 7.22 (active).

For the sequence CAPTTRVRRRAGNASASA [FS-702], the “furin cleavage Z-score” value is 9.76 (active) (7.5 min), 10.9 (active) (15 min) and 9.44 (active) (30 min).

As for CARQRRVRRRAGNASASA [FS-1160], the “furin cleavage Z-score” value is, setting by setting: (7.5 min) 6.79 (active); (15 min) 6.89 (active); (30 min) 6.35 (active).

With CARQRRIYKTAGNASASA [FS-2590], the “furin cleavage Z-score” value by setting is: (7.5 min) -1.61 (inactive); (15 min) -1.71 (inactive); (30 min) -0.22 (inactive).

As to CAPSPRQARRAGNASASA [FS-1246], the “furin cleavage Z-score” value runs as follows: (7.5 min) 0.263 (inactive); (15 min) 2.43; (30 min) 2.92.

On to CARQRRVPGNAGNASASA [FS-2768], for which the “furin cleavage Z-score” value was 1.18 (7.5 min), -0.0341 (inactive) (15 min) and 0.472 (inactive) (30 min).

Values taken from the supplement of paper PMC3545927.
